Some test systems named below: HCT-15 colon; HT29 colon; SNB-19 CNS; U251 CNS; PC-3 prostate; SK-MEL-5 melanoma; UACC-62 melanoma; LOX IMVI melanoma; SK-MEL-28 melanoma; EKVX NSCLC; SN12C renal; UO-31 renal; TK-10 renal; ACHN renal; CAKI-1 renal; MOLT-4 leukemia; A498 renal; SK-MEL-2 melanoma; CCRF-CEM leukemia.
What all share (assay): NCI-60 one-dose screen, 48 h (100 = growth as untreated, 0 = no growth, -100 = all killed)
Common to all, as to conditions: 10 µM unless noted

This is part of a sample that, as a whole, favours compounds with a hit. Of some 83,000 tested, about 20% had one in any assay.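 Negative percent growth values reflect cell death: -40 means 40% of the cells present at the start died, and -100 means all died.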 Values without a mark were called inactive. Active and inactive are the calls of the source. How the source made its calls: active means growth percent below 10; inactive means the rest.

In the case of `COc1ccc(-c2cnoc2-c2ccc(OC)cc2O)cc1`, the growth is 26.7% in the experiment with HCT-15 colon; 24.1% in the experiment with HT29 colon; 42.4% in the experiment with SNB-19 CNS; 25.6% with U251 CNS; 53.2% with PC-3 prostate; 15.8% in the experiment on SK-MEL-5 melanoma. Besides, the growth in the experiment with UACC-62 melanoma was 28.9%; with LOX IMVI melanoma, 41.2%; with SK-MEL-28 melanoma, 45%; with EKVX NSCLC, 82.9%; with SN12C renal, 37.2%; in the experiment on UO-31 renal it was 74.5%. Moreover, the growth with TK-10 renal was 86.9%; in the experiment with ACHN renal, 57.4%; in the experiment on CAKI-1 renal, 45.2%; in the experiment with MOLT-4 leukemia, 44.2%.

In the case of `COc1cc(C(=O)/C=C/c2ccc3nc(-c4cc(F)cc(F)c4)sc3c2)cc(OC)c1OC`, the growth is 99.5% with HCT-15 colon; 95.9% with HT29 colon; 98.3% in the experiment on SNB-19 CNS; 92.5% in the experiment with U251 CNS; 95.1% with PC-3 prostate; 118% in the experiment with SK-MEL-5 melanoma. Further, the growth with UACC-62 melanoma was 95.6%; with LOX IMVI melanoma, 94.9%; in the experiment on SK-MEL-28 melanoma, 106%; in the experiment with EKVX NSCLC it was 110%; in the experiment on SN12C renal it was 93%; with UO-31 renal, 88.8%. For the same molecule, the growth is 100% in the experiment with TK-10 renal; 88.1% in the experiment with ACHN renal; 104% in the experiment on CAKI-1 renal; 98.1% in the experiment on A498 renal; 103% in the experiment on MOLT-4 leukemia.

Consider `C=C1C(=O)O[C@@H]2[C@@H]3O[C@@](C)(CC/C=C(\C)CCC[C@@H]2C)[C@H](O)C[C@@H]13`, for which the growth in the experiment with HCT-15 colon was 38.9%; in the experiment with HT29 colon, 32.3%; in the experiment with SNB-19 CNS, 84.3%; in the experiment with U251 CNS, 56.4%; in the experiment on PC-3 prostate, 39.8%; with SK-MEL-5 melanoma, 48.2%. For the same molecule, the growth in the experiment with UACC-62 melanoma is 17.2%; in the experiment with LOX IMVI melanoma it was 44%; with SK-MEL-28 melanoma it was 80.5%; in the experiment with EKVX NSCLC, 76.3%; with SN12C renal it was 47.3%; in the experiment on UO-31 renal, 45%. In addition, the growth in the experiment with TK-10 renal is 32%; in the experiment on ACHN renal, 51.9%; with CAKI-1 renal it was 39%; in the experiment on A498 renal, 66.8%; in the experiment on MOLT-4 leukemia, 16.8%.

`O=C1/C(=C/c2ccccc2)CN(C(=O)CCN2CCC(=NO)CC2)C/C1=C\c1ccccc1`: the growth in the experiment with HCT-15 colon was -42.7% (active); in the experiment on HT29 colon it was -81% (active); in the experiment with SNB-19 CNS, -18.6% (active); with U251 CNS it was -52.7% (active); with PC-3 prostate, -7.51% (active); in the experiment on SK-MEL-5 melanoma, -59.2% (active). Moreover, the growth in the experiment on UACC-62 melanoma was -59.7% (active); in the experiment with LOX IMVI melanoma, -90.7% (active); in the experiment with SK-MEL-2 melanoma it was 55.2%; in the experiment with EKVX NSCLC, 1.08% (active); with SN12C renal, -18.6% (active); in the experiment on UO-31 renal, -84% (active). Also, the growth with TK-10 renal was 0.636% (active); in the experiment on ACHN renal, -11% (active); with CAKI-1 renal, -6.16% (active); in the experiment with A498 renal it was 80%; in the experiment with CCRF-CEM leukemia, -2.62% (active); with MOLT-4 leukemia it was 8.95% (active).

Consider `O=C(Nc1ccncc1)C(=O)c1cn(S(=O)(=O)c2ccccc2F)c2ccccc12`, for which the growth in the experiment with HCT-15 colon was 31.7%; in the experiment with HT29 colon it was 7.48% (active); in the experiment on SNB-19 CNS, 60.6%; in the experiment on U251 CNS it was 30.7%; with PC-3 prostate, 40.1%; in the experiment with SK-MEL-5 melanoma, 13.5%. The growth with UACC-62 melanoma was 32.3%; in the experiment on LOX IMVI melanoma, 37%; with SK-MEL-28 melanoma it was 61.5%; in the experiment with EKVX NSCLC, 49.2%; in the experiment with SN12C renal it was 33.8%; in the experiment on UO-31 renal, 52.9%. Further, the growth was 101% in the experiment with TK-10 renal; 56.8% in the experiment with ACHN renal; 35.6% with CAKI-1 renal; 49.7% with A498 renal; 39.1% in the experiment on MOLT-4 leukemia.

For `O=[N+]([O-])c1cnc(Sc2ccncn2)s1`, the growth in the experiment on HCT-15 colon is -16% (active); with HT29 colon, 55.5%; in the experiment with SNB-19 CNS, 103%; in the experiment on U251 CNS, 91.9%; in the experiment on PC-3 prostate it was 14.4%; with SK-MEL-5 melanoma, 88.2%. Moreover, the growth in the experiment with UACC-62 melanoma was 70.4%; in the experiment with LOX IMVI melanoma, 64.5%; with SK-MEL-2 melanoma it was -58% (active); in the experiment on EKVX NSCLC, 61.7%; in the experiment on SN12C renal, 63.6%; with UO-31 renal, -88.3% (active). The growth in the experiment with TK-10 renal was 4.67% (active); with ACHN renal, -97.8% (active); in the experiment on A498 renal, 88%; with CCRF-CEM leukemia, -32.3% (active); in the experiment with MOLT-4 leukemia, -42.3% (active).

`C=C1CCC[C@]2(C)CCC[C@H](C)[C@@H](OC(C)=O)[C@@H]3OC(=O)C(=C)[C@@H]3C[C@H]1O2`: the growth was 65.9% in the experiment with HCT-15 colon; 67.8% in the experiment with HT29 colon; 88.9% with SNB-19 CNS; 72.5% with U251 CNS; 53% in the experiment with PC-3 prostate; 72.7% in the experiment with SK-MEL-5 melanoma. Further, the growth with UACC-62 melanoma was 58%; with LOX IMVI melanoma, 72.2%; with SK-MEL-28 melanoma, 95.2%; with EKVX NSCLC, 77.3%; in the experiment with SN12C renal, 68.5%; in the experiment with UO-31 renal it was 87.1%. In addition, the growth with TK-10 renal is 109%; in the experiment on ACHN renal, 80.1%; with CAKI-1 renal, 69.4%; in the experiment with A498 renal, 68.7%; with MOLT-4 leukemia, 64%.

As for `O=C1c2ccccc2-c2ccccc2C1(Cl)Cl`, the growth in the experiment on HCT-15 colon was -60.2% (active); with HT29 colon, -38.4% (active); in the experiment with SNB-19 CNS it was -83.5% (active); in the experiment on U251 CNS, -90.1% (active); in the experiment with PC-3 prostate, -29.5% (active); in the experiment with SK-MEL-5 melanoma, -95.5% (active). Further, the growth is -83.4% (active) in the experiment on UACC-62 melanoma; -31.8% (active) with LOX IMVI melanoma; -71% (active) in the experiment with SK-MEL-2 melanoma; -93.2% (active) with EKVX NSCLC; -76.1% (active) in the experiment with SN12C renal; -100% (active) with UO-31 renal. Also, the growth was 90% with TK-10 renal; -67% (active) in the experiment with ACHN renal; -92.1% (active) in the experiment with CAKI-1 renal; 101% in the experiment with A498 renal; 11.2% in the experiment with CCRF-CEM leukemia; 0.097% (active) with MOLT-4 leukemia.

Turning to `COc1cc(/C(C#N)=C/c2ccc3c(c2OC)OCO3)cc2c1OCO2`, the growth was 33% with HCT-15 colon; 0.067% (active) in the experiment with HT29 colon; 31.2% with SNB-19 CNS; 18.9% in the experiment on U251 CNS; 40.8% in the experiment on PC-3 prostate; 36.9% in the experiment on SK-MEL-5 melanoma. The growth with UACC-62 melanoma was 18.5%; in the experiment on LOX IMVI melanoma, 24.2%; with SK-MEL-28 melanoma, 45.7%; in the experiment on EKVX NSCLC, 45.9%; in the experiment on SN12C renal it was 36.6%; with UO-31 renal it was 41.7%. The growth is 54.3% in the experiment on TK-10 renal; 51.6% with ACHN renal; 42.9% in the experiment on CAKI-1 renal; 8.92% (active) in the experiment with A498 renal; 50.6% in the experiment with MOLT-4 leukemia.

The values above are taken from PubChem BioAssay (NCI).
